According to PubChem BioAssay (Tox21):
Results filed as inconclusive are left out. Calls of active or inactive are those of the source. Calls come from the whole dose curve.

test system: not listed separately; experiment: qHTS assay to identify small molecule agonists of the AP-1 signaling pathway (AID 1159526); settings: ME-180 (cervical carcinoma) AP-1-bla reporter, beta-lactamase FRET ratio, 5 h; series mostly up to 76.8 µM; activation: at the top concentration
% is set by controls: 0 for no effect and ±100 for the full control effect.

Compound | activation
Cc1cc(S(=O)(=O)O)ccc1N=Nc1c(O)ccc2ccccc12 | -7.82% (inactive)
C1COCO1 | -6.34% (inactive)
CCOC(=O)CC(=O)C(=O)OCC | -1.32% (inactive)
Cc1ccc(Nc2nccc(N(C)c3ccc4c(C)n(C)nc4c3)n2)cc1S(N)(=O)=O | -11.2% [at 35.3 µM] (inactive)
O=C(N/N=C/c1ccc([N+](=O)[O-])o1)c1ccc(O)cc1 | 13.7% [at 35.3 µM] (inactive)
CCNC(=O)N1CCN(CCCC(c2ccc(F)cc2)c2ccc(F)cc2)CC1 | -0.197% [at 35.3 µM] (inactive)
CCC1(C)CC(=O)NC1=O (stereo not drawn) | 1.67% [at 35.3 µM] (inactive)
CCCCCC=CCC=CCCCCCCCC(=O)OCC | 3.98% [at 35.3 µM] (inactive)
CC(=O)[C@H]1CC[C@H]2[C@@H]3C=CC4=CC(=O)CC[C@@]4(C)[C@@H]3CC[C@]12C | -1.84% [at 35.3 µM] (inactive)
O=C1NCCN1 | -2.44% (inactive)
COC(=O)CC(=O)C(C)(C)C | -16.6% (inactive)
C=CCOC(=O)/C=C\C(=O)OCC=C | -5.75% (inactive)
CN(C(=O)C(Cl)Cl)c1ccc(OC(=O)c2ccco2)cc1 | 2.8% [at 35.3 µM] (inactive)
CCOC(=O)c1ccccc1C | -8.42% (inactive)
COc1cc2c(cc1OC)-c1cc(=Nc3c(C)cc(C)cc3C)n(C)c(=O)n1CC2 | -2.76% [at 35.3 µM] (inactive)
CC(CCc1ccc2c(c1)OCO2)NN (stereo not drawn) | -2.42% [at 35.3 µM] (inactive)
CCOC(=O)OCC | -3.52% (inactive)
Cc1cnc(C)c(C)n1 | 1.17% (inactive)
COc1ccc([C@@H]2Sc3ccccc3NC(=O)[C@@H]2O)cc1 | -1.26% [at 35.3 µM] (inactive)
CC(C)C(=O)O | -5.12% (inactive)
CCOC(=O)/C=C/C(=O)O | 4.65% (inactive)

molecular target: Retinoic acid receptor RXR-alpha (Homo sapiens) (UniProt P19793); experiment: qHTS assay to identify small molecule agonists of the RXR signaling pathway (AID 1159527); settings: HEK293T RXRa-UAS-bla, beta-lactamase ratio, 16 h; series mostly up to 76.8 µM; activation: at the top concentration; note: nearly all actives have a fitted effect of over 35% in size
Sequence (P19793 whole entry, looked up): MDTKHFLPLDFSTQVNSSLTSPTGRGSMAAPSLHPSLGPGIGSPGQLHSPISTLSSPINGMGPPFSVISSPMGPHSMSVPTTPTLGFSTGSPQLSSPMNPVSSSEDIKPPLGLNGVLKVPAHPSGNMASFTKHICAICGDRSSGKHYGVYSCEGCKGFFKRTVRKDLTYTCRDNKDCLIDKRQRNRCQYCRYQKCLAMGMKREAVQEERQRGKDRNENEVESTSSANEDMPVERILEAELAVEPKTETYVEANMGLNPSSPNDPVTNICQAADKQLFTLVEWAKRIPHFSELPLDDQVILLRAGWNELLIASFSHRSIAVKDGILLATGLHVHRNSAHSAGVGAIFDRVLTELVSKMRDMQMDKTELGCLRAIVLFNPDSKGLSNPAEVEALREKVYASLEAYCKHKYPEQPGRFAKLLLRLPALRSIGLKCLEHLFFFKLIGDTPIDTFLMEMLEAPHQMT
In short: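 Agonist mode; 9-cis retinoic acid positive control. HEK 293T UAS-bla reporter cells, 2% charcoal-stripped FBS, 16 hr compound exposure at 37 C/5% CO2. LiveBLAzer B/G FRET substrate 2 hr RT; ex 405, em 460/530 nm.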

Compound | activation
CC(C)CCCCCCOC(=O)CCCCC(=O)OCCCCCCC(C)C | -2.49% (inactive)
C[C@]12CCC(=O)C=C1C=C[C@@H]1[C@@H]2CC[C@@]2(C)[C@H]1CC[C@@]21CCC(=O)O1 | -17.7% [at 35.3 µM] (inactive)
CCc1cccc(N(C)C(N)=Nc2cccc3ccccc23)c1 | -7.72% [at 35.3 µM] (inactive)
CCCCC(=O)O[C@]1(C(=O)CO)CC[C@H]2[C@@H]3CCC4=CC(=O)CC[C@]4(C)[C@H]3[C@@H](O)C[C@@]21C | -12.5% [at 35.3 µM] (inactive)
CCC1(C)CC(=O)NC1=O (stereo not drawn) | 4.05% [at 35.3 µM] (inactive)
CCC(C(=O)OCCN(CC)CC)c1ccccc1 (stereo not drawn) | -0.536% [at 35.3 µM] (inactive)
C[N+](C)(C)CCOC(N)=O | 14.2% [at 35.3 µM] (inactive)
CN1C(=O)CC(C)(c2ccccc2)C1=O (stereo not drawn) | 0.467% [at 35.3 µM] (inactive)
CC(=O)[C@H]1CC[C@H]2[C@@H]3C[C@H](C)C4=CC(=O)CC[C@]4(C)[C@H]3[C@@H](O)C[C@]12C | -12.9% [at 35.3 µM] (inactive)
O=C(CCC1CCN(Cc2ccccc2)CC1)c1ccc2c(c1)NCCCC2 | -18.5% [at 35.3 µM] (inactive)
CC(CCc1ccc2c(c1)OCO2)NN (stereo not drawn) | 1.3% [at 35.3 µM] (inactive)
CC(C)C(=O)O | 5.3% (inactive)
